Results taken from PubChem BioAssay.
A number with no mark means an inactive call. The list shows a part of the results. The source made the active and inactive calls.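 How the source made its calls, unless noted: active means mean inhibition above 46.5%, the solvent-only control mean plus 3 SD; inactive means the rest.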

Legend:
[1] = system: transactivating tegument protein VP16 (Human herpesvirus 1); assay: compounds suppressing VP16-driven luciferase signal – cell-based, luminescence, single concentration, counter-screen for SRC2 inhibitor project (AID 652007; in the data active means inhibition above about 36%); conditions: cell-based VP16 transactivation luciferase reporter, at 8.9 µM, stronger effect = higher value
[2] = target: Nuclear receptor coactivator 2 (Homo sapiens) (UniProt Q15596); assay: inhibition of GAL4-SRC2 driven luciferase expression – cell-based, luminescence, HEK293, triplicate, confirmation (AID 652008); conditions: HEK293 GAL4-SRC2 luciferase reporter, at 8.9 µM, stronger effect = higher value;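 further: 0% = DMSO-treated cells and 100% = Gossypol at 36 µM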
[3] = VP16-driven transactivation reporter suppression – cell-based, luminescence, HEK293, counter-screen for COUP-TFII antagonist project (AID 687007; in the data active means inhibition above about 13%); conditions: HEK293 Gal4-VP16 luciferase reporter, at 8.5 µM, stronger effect = higher value
[4] = target: COUP transcription factor 2 (Homo sapiens) (UniProt P24468); assay: retest of COUP-TFII reporter suppressors – cell-based, luciferase reporter, HEK293, triplicate, confirmation (AID 687008;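 active means mean inhibition over three repeats above a set limit taken from the earlier primary screen, cut at about 38% in these data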;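 further: 100% = cells given the luciferase reporter alone without the COUP-TF2 vector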); conditions: HEK293 NGFI-A luciferase reporter, luminescence; at 8.5 µM; stronger effect = higher value
Sequence of COUP transcription factor 2 (Homo sapiens) (P24468 whole entry, looked up): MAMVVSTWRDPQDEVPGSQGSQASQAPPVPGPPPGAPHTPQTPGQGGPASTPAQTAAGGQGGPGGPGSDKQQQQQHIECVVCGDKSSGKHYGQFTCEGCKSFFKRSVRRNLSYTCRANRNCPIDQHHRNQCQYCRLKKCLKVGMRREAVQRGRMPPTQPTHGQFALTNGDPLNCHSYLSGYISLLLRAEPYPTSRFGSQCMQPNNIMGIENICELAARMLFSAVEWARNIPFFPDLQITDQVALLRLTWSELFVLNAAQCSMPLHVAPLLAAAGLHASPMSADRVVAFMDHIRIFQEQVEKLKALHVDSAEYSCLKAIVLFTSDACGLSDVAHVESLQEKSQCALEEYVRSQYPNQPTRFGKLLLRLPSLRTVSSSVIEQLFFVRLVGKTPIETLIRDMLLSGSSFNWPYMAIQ

Sequence of Nuclear receptor coactivator 2 (Homo sapiens) (Q15596 whole entry, looked up, the tested form may be a part): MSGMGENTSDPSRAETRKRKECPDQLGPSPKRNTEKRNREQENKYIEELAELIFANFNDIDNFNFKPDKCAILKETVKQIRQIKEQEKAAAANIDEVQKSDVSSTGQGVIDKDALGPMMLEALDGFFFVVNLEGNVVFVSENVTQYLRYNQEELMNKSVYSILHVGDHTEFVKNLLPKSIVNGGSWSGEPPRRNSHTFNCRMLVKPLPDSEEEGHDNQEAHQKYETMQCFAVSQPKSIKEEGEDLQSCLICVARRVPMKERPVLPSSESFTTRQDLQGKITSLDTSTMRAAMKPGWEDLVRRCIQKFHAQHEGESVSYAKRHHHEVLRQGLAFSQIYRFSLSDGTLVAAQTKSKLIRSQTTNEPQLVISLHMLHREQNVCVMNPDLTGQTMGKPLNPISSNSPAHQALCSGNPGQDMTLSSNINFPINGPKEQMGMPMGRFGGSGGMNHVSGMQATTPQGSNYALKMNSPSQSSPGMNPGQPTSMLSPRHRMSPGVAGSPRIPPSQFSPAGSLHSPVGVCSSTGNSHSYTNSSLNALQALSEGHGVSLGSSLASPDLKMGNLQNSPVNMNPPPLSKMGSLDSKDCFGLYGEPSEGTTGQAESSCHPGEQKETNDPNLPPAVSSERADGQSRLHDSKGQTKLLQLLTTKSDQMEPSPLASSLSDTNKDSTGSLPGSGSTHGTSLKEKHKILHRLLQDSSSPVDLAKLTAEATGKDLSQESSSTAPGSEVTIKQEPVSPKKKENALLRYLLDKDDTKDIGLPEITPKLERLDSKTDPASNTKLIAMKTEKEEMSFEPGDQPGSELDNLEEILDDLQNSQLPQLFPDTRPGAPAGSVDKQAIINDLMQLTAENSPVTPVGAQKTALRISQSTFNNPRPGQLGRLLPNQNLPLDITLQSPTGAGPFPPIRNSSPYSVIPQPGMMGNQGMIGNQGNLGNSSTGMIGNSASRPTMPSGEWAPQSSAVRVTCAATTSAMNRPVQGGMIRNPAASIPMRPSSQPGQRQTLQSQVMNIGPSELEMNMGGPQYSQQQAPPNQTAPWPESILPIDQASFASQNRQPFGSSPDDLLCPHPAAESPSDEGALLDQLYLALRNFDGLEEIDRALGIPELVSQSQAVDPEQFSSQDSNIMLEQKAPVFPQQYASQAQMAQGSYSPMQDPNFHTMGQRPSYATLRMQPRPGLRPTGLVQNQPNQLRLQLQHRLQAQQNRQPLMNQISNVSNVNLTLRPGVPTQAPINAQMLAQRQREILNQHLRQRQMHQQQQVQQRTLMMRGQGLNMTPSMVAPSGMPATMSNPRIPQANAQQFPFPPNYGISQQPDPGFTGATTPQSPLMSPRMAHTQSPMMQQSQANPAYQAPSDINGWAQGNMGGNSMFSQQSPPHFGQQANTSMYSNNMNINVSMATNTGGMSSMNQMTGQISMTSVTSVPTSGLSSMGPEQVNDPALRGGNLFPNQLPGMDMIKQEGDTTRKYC

| Compound | inhibition [1] | inhibition [2] | inhibition [3] | inhibition [4] |
| --- | --- | --- | --- | --- |
| COc1cccc(N2CCN(C(=O)c3ccc(CS(=O)c4ccc(Cl)cc4)o3)CC2)c1 (stereo unspecified) | 19.7% | 14.5% | – | – |
| CCOC(=O)C1CCN(C(=O)CCc2c(C)nc3cc(-c4ccccc4)nn3c2C)CC1 | -24.4% | 48.5% (active) | – | – |
| CC(C)c1cc(CNC(=O)c2ccc(OC3CCN(Cc4ccccn4)CC3)cc2)on1 | -9.72% | 11.8% | – | – |
| Cc1cc(-c2ccccc2)n(-c2cc(N/N=C/c3ccccc3O)ncn2)n1 | -0.63% | 51.5% (active) | – | – |
| O=C(CCCN1C(=O)/C(=C/c2ccccc2Cl)SC1=S)NNC(=O)c1ccc(Cl)cc1 | 73.7% (active) | 82% (active) | – | – |
| CCOC(=O)c1c(NC(=O)C2=COCCO2)sc2c1CCN(C(=O)OC)C2 | 3.45% | 8.72% | – | – |
| CN(Cc1ccc(Cl)s1)C(=O)CCl | 14.2% | 22% | – | – |
| CC1CCc2nc(NC(=O)c3ccco3)sc2C1 (stereo unspecified) | -23.2% | 11.1% | – | – |
| O=C(Nc1ccc2oc(=O)c(C(=O)O)cc2c1)Oc1ccccc1 | -3.08% | 9.66% | – | – |
| CCOc1ccc(-c2cc(CCCC(=O)Nc3cc(OC)ccc3OC)no2)cc1 | 47.9% (active) | 79.5% (active) | – | – |
| Cc1ccc(C(=O)NC(=S)Nc2ccc(-c3cc4ccccc4oc3=O)cc2)c(C)c1 | -3.58% | 19.5% | – | – |
| CCc1ccc(/C=C2\SC(=S)N(CCC(=O)NC3=NCCS3)C2=O)cc1 | -67.3% | 75% (active) | – | – |
| Cc1ccc(NC(=O)COC(=O)C2=NN(c3ccccc3)C(=O)CC2)c(Br)c1 | -16.2% | -37.9% | – | – |
| Cc1cccc(NS(=O)(=O)c2ccc(C)c(C(=O)NC3CCN(Cc4ccccc4)CC3)c2)c1 | 8.2% | 6.89% | – | – |
| C/C(CC(=O)NC1C2CC3CC(C2)CC1C3)=N\NC(=O)Cc1cccs1 (stereo unspecified) | -16.1% | -8.93% | – | – |
| Cc1c(CCC(=O)O)c(=O)oc2cc(OCc3ccccc3Br)ccc12 | 19.4% | 20.1% | – | – |
| CN1OC[C@@H]2CN(S(=O)(=O)c3cccc(C(F)(F)F)c3)[C@H](c3ccc(-c4cc5ccccc5o4)cc3)C[C@@H]21 | 3.18% | 46.3% | -5.07% | 0.77% |
| C=CCN=C1NN=C(c2cc(C)n(CCOC)c2C)CS1 | 69.5% (active) | 86% (active) | – | – |
| O=C(CSc1nc2[nH]c(=O)[nH]c(=O)c2s1)Nc1cccc(F)c1 | 0.35% | -0.5% | – | – |
| COC(=O)c1ccc(CN2CCc3ccc(NC(=O)c4ccncc4)cc3C2)cc1 | -9.32% | 26.8% | – | – |
| C[n+]1ccccc1/C=C/c1ccccc1Cl | -18.2% | -7.01% | – | – |

| Compound | inhibition [1] | inhibition [2] | inhibition [3] | inhibition [4] |
| --- | --- | --- | --- | --- |
| CC(C)(C)n1nc2c(c1NC(=O)c1cc([N+](=O)[O-])ccc1Cl)CS(=O)(=O)C2 | 25.2% | 47.5% (active) | – | – |
| Nc1nonc1-n1nnc(C(=O)N/N=C/c2ccccc2Br)c1CN1CCCC1 | -7.5% | -12.4% | – | – |
| C=CCc1cccc2cc(C(=O)Nc3ccc(CC(=O)O)cc3)c(=O)oc12 | 12% | 25.6% | – | – |
| CCN(CC)S(=O)(=O)c1cccc(C(=O)N/N=C/c2cccc(O)c2O)c1 | -46.8% | -7.21% | – | – |
| Cc1ccoc1C(=O)Nc1ccc(CC(=O)O)cc1 | 41.7% (active) | 83.4% (active) | – | – |
| CCOC(=O)c1c(NC(=O)c2cnn3c2NC(c2cccc(OC)c2)CC3C(F)(F)F)sc2c1CCCC2 (stereo unspecified) | 16.7% | -21.9% | – | – |
| COc1ccc(S(=O)(=O)N2c3ccc(F)cc3CCC2C)cc1 (stereo unspecified) | -6.76% | 1.23% | – | – |
| O=C(NC12CC3CC(CC(C3)C1)C2)C1CC(=O)N(c2ccccc2)C1 (stereo unspecified) | 9.52% | -0.38% | – | – |
| COc1cc(-c2nnc(-c3cc(-c4ccccc4)nc4ccccc34)o2)cc(OC)c1OC | -13.1% | -5.55% | – | – |
| O=C(O)CCSc1nnc(-c2ccc3c(c2)OCO3)o1 | 45.9% (active) | 60.7% (active) | – | – |
| Cc1ccc(C(=O)c2cnc3ccccc3c2-c2ccccc2)cc1 | -3.52% | 16.4% | – | – |
| COC(=O)c1cc(C(=O)OC)cc(S(=O)(=O)Nc2ccc(Cl)c(N)c2)c1 | -6.46% | -14.7% | – | – |
| CCC(C)[C@H](NC(=O)C1CC(=O)N(c2ccc(OC)cc2)C1)C(=O)N1CCCCC1 (stereo partly specified) | 6.37% | 10.3% | – | – |
| CCC(=O)Nc1ccc2c(c1)C(=O)N(C)[C@@H]1CC[C@@H](CC(=O)NCc3ccc(OC)cc3)O[C@H]1CO2 | -18.1% | -9.9% | – | – |
| O=C(CCCCl)NC(=S)Nc1cc(C(F)(F)F)ccc1N1CCOCC1 | -12.4% | -9.88% | – | – |
| CCC(C)Nc1nc(C)nc2c1oc1ccccc12 (stereo unspecified) | 2.3% | 3.55% | – | – |
| COC(=O)c1c(N)sc(C(=O)NCCc2ccccc2)c1C | -1.83% | 49.4% (active) | – | – |
| Cc1ccc2nc(C)cc(Nc3ccc4c(c3)OCCO4)c2c1 | -23.7% | 0.71% | – | – |
| N#CC1CCCc2c1[nH]c1ccc([N+](=O)[O-])cc21 (stereo unspecified) | -27% | -16.7% | – | – |
| CN(Cc1cc(Cl)cc(Cl)c1)CC(C(=O)c1ccccc1)c1ccccc1 (stereo unspecified) | 25% | 47.9% (active) | – | – |
| CC(C)CNC(=O)COC(=O)c1c2c(nc3ccccc13)CCC2 | 9.25% | 11.4% | – | – |
